# Test results as given in article PMC7862700, “An all-to-all approach to the identification of sequence-specific readers for epigenetic DNA modifications on cytosine”.
# Assays:
# Assay in all cases: DAPPL (digital affinity profiling via proximity ligation, sequencing); 10 mM Tris-HCl pH 7.5, 50 mM NaCl, 1 mM DTT, 4% glycerol, room temperature, 30 min; GST-TFs on glutathione beads, 16-mer random dsDNA library, 0.1% formaldehyde crosslink after washing; high values mean tight binding
# [1] = molecular target: T1, FLI1 (Homo sapiens, UniProt Q01543 1-452); conditions: protein: recombinant; tags: N-terminal GST; dsDNA, one strand shown
# T1 sequence: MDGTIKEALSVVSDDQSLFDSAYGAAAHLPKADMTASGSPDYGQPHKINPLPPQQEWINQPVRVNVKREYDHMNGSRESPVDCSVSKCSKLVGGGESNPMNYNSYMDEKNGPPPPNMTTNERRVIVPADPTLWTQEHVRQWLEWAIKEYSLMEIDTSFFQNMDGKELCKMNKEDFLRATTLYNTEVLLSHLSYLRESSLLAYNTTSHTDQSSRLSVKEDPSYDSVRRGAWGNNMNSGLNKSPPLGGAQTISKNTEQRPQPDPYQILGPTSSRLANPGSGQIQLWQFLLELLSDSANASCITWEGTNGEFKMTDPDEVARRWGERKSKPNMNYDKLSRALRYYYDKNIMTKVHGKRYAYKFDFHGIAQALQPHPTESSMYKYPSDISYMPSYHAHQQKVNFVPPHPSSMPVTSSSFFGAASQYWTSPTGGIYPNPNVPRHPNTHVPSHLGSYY
# Summary of the method: (§1)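 Each value of binding signal is a hexamer's read frequency for a factor divided by the same hexamer's frequency in the tag-only sample. Barcoded, bead-captured GST fusions of human transcription factors made in yeast were pooled with that sample and incubated with 200 nmole of a random double-stranded 16-mer DNA library in Tris/NaCl/DTT/glycerol buffer at room temperature for 30 min. Washing, 0.1% formaldehyde crosslinking, proximity ligation, PCR and Illumina NextSeq500 sequencing followed.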
# [2] = molecular target: T2, ELK1 (Homo sapiens, UniProt P19419 1-428); conditions: protein: recombinant; tags: N-terminal GST; dsDNA, one strand shown
# T2 sequence: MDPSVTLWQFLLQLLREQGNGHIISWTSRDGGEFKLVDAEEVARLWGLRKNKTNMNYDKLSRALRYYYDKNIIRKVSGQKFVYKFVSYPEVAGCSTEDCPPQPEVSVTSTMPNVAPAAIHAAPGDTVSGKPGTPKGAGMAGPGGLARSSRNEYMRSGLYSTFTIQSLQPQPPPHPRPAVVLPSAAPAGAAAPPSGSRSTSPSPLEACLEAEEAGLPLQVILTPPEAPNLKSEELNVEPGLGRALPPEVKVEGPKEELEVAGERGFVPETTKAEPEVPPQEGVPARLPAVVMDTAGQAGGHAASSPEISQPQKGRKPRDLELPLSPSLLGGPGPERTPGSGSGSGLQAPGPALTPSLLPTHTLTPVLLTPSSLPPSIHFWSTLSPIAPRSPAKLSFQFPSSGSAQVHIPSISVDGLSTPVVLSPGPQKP
# Summary of the method: as §1
# [3] = molecular target: T3, GABPA (Homo sapiens, UniProt Q06546 1-454); conditions: protein: recombinant; tags: N-terminal GST; dsDNA, one strand shown
# T3 sequence: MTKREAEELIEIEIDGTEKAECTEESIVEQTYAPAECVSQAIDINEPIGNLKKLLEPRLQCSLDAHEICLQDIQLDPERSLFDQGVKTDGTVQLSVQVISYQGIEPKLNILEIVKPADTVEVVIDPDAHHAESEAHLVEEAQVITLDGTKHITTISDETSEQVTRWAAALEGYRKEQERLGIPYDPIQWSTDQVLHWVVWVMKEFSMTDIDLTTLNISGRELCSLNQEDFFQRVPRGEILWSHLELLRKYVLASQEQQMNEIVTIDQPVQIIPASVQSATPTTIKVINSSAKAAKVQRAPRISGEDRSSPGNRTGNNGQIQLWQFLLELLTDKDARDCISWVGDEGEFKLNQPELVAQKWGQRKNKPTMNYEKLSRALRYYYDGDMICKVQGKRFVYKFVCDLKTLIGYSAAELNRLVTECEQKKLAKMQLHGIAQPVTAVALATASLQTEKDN
# Summary of the method: as §1
# [4] = molecular target: T4, ERG (Homo sapiens, UniProt P11308 1-479); conditions: protein: recombinant; tags: N-terminal GST; dsDNA, one strand shown
# T4 sequence: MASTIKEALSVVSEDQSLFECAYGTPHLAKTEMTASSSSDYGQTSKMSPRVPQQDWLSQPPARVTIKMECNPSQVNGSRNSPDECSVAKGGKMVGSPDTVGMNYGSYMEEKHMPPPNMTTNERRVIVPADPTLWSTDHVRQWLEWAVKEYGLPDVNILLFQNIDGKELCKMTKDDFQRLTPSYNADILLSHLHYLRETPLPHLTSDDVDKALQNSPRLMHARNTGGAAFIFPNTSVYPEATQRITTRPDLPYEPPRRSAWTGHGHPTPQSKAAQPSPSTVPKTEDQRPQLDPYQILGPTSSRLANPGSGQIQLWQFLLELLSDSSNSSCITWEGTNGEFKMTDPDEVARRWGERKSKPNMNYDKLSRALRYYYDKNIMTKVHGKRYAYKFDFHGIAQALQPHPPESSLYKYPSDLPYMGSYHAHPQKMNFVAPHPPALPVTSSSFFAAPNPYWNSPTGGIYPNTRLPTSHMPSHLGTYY
# Summary of the method: as §1
# [5] = molecular target: ELF1 (Homo sapiens, UniProt P32519 1-619); conditions: protein: recombinant; tags: N-terminal GST; dsDNA, one strand shown
# Summary of the method: as §1
# [6] = molecular target: T5, EHF (Homo sapiens, UniProt Q9NZC4 1-300); conditions: protein: recombinant; tags: N-terminal GST; dsDNA, one strand shown
# T5 sequence: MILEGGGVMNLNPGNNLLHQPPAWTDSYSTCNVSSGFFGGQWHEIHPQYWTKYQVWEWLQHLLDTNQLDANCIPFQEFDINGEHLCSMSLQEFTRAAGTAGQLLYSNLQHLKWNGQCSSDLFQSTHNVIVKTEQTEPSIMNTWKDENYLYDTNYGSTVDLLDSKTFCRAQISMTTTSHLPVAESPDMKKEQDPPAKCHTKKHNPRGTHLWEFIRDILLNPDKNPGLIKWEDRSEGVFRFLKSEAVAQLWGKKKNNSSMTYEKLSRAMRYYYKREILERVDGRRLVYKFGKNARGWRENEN
# Summary of the method: as §1
# [7] = molecular target: SPI1 (Homo sapiens, UniProt P17947 1-270); conditions: protein: recombinant; tags: N-terminal GST; dsDNA, one strand shown
# Summary of the method: as §1
# [8] = molecular target: SPIB (Homo sapiens, UniProt Q01892 1-262); conditions: protein: recombinant; tags: N-terminal GST; dsDNA, one strand shown
# Summary of the method: as §1
# [9] = molecular target: T6, ELK3 (Homo sapiens, UniProt P41970 1-407); conditions: protein: recombinant; tags: N-terminal GST; dsDNA, one strand shown
# T6 sequence: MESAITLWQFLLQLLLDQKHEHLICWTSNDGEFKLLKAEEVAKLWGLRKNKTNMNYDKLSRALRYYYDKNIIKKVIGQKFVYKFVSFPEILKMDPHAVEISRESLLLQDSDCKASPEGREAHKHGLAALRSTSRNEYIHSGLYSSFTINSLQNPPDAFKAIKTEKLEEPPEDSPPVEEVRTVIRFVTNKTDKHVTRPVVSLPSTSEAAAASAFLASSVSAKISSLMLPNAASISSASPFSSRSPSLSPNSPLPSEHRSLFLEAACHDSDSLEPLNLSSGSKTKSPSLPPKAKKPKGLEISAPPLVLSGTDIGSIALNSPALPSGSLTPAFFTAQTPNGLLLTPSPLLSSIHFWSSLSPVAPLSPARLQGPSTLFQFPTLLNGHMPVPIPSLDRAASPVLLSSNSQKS
# Summary of the method: as §1
# [10] = molecular target: T7, FEV (Homo sapiens, UniProt Q99581 1-238); conditions: protein: recombinant; tags: N-terminal GST; dsDNA, one strand shown
# T7 sequence: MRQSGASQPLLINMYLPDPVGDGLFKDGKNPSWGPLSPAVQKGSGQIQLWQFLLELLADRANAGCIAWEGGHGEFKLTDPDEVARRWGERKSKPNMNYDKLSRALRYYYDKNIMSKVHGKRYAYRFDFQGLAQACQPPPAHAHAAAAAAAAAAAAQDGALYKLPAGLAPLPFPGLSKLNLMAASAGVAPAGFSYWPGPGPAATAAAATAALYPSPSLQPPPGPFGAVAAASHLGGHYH
# Summary of the method: as §1
# [11] = molecular target: ETV5 (Homo sapiens, UniProt P41161 1-510); conditions: protein: recombinant; tags: N-terminal GST; dsDNA, one strand shown
# Summary of the method: as §1
# [12] = molecular target: HSF1 (Homo sapiens, UniProt Q00613 1-529); conditions: protein: recombinant; tags: N-terminal GST; chain copies: 3; dsDNA, one strand shown
# Summary of the method: as §1
# [13] = molecular target: T8, SPIC (Homo sapiens, UniProt Q8N5J4 1-248); conditions: protein: recombinant; tags: N-terminal GST; dsDNA, one strand shown
# T8 sequence: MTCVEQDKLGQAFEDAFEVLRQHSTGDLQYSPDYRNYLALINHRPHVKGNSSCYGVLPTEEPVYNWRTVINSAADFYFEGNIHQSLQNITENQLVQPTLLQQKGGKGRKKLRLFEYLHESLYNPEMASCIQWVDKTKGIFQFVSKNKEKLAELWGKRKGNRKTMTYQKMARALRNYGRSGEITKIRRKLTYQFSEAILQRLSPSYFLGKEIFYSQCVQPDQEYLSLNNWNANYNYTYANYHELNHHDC
# Summary of the method: as §1
# [14] = molecular target: ELF4 (Homo sapiens, UniProt Q99607 1-663); conditions: protein: recombinant; tags: N-terminal GST; dsDNA, one strand shown
# Summary of the method: as §1
# [15] = molecular target: T9, ELK4 (Homo sapiens, UniProt P28324-2 1-405); conditions: protein: recombinant; tags: N-terminal GST; dsDNA, one strand shown
# T9 sequence: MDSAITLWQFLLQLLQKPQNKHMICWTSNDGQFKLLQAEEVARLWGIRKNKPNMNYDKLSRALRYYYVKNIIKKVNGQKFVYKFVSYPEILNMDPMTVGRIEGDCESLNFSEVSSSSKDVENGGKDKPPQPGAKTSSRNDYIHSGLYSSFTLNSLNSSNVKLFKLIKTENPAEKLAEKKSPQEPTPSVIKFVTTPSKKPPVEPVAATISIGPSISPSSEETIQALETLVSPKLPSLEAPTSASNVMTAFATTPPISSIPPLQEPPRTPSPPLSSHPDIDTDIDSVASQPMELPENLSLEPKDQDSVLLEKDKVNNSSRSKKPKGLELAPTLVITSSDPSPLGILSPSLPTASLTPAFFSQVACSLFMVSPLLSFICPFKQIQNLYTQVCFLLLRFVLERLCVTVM
# Summary of the method: as §1
# [16] = molecular target: T10, ETV2 (Homo sapiens, UniProt O00321 1-342); conditions: protein: recombinant; tags: N-terminal GST; dsDNA, one strand shown
# T10 sequence: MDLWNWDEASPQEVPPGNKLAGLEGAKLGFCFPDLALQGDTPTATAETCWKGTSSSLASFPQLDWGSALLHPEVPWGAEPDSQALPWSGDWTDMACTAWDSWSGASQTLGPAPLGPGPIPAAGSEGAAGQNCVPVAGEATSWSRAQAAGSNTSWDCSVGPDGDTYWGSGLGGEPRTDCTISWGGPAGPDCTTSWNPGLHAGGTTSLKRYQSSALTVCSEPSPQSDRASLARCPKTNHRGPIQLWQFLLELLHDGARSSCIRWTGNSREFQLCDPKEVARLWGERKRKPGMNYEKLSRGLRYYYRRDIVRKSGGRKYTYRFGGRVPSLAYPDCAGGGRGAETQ
# Summary of the method: as §1
# [17] = molecular target: T11, ELF3 (Homo sapiens, UniProt P78545 1-371); conditions: protein: recombinant; tags: N-terminal GST; dsDNA, one strand shown
# T11 sequence: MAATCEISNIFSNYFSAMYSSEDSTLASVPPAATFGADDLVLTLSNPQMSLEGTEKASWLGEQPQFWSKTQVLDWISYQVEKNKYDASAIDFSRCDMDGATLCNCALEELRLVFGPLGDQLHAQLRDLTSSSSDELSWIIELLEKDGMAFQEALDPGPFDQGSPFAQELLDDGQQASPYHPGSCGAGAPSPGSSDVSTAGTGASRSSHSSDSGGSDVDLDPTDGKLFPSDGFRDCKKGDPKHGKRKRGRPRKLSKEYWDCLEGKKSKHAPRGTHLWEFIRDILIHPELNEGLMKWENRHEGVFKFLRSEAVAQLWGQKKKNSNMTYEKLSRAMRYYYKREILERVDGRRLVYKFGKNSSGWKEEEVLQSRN
# Summary of the method: as §1
# [18] = molecular target: CRX (Homo sapiens, UniProt O43186 1-299); conditions: protein: recombinant; tags: N-terminal GST; dsDNA, one strand shown
# Summary of the method: as §1
# [19] = molecular target: ETV1 (Homo sapiens, UniProt P50549 1-477); conditions: protein: recombinant; tags: N-terminal GST; dsDNA, one strand shown
# Summary of the method: as §1
# ELF4, sequence (Q99607 whole entry): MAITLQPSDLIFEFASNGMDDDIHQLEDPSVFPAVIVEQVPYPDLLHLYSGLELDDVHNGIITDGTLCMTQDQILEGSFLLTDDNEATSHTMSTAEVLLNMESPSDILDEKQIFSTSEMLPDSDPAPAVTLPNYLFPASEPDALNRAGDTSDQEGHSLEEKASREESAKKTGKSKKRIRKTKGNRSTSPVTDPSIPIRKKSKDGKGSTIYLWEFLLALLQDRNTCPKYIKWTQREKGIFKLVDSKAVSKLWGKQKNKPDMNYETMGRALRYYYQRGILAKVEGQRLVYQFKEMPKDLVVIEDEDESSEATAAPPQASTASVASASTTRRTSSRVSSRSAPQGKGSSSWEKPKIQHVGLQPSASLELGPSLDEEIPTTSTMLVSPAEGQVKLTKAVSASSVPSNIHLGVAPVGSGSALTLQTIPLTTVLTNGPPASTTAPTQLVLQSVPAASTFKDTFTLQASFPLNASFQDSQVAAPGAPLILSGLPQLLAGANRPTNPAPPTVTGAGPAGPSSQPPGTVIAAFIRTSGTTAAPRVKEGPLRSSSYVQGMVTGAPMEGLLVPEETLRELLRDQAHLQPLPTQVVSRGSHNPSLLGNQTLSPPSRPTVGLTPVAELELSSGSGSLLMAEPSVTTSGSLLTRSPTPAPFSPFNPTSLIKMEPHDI
# HSF1, sequence (Q00613 whole entry): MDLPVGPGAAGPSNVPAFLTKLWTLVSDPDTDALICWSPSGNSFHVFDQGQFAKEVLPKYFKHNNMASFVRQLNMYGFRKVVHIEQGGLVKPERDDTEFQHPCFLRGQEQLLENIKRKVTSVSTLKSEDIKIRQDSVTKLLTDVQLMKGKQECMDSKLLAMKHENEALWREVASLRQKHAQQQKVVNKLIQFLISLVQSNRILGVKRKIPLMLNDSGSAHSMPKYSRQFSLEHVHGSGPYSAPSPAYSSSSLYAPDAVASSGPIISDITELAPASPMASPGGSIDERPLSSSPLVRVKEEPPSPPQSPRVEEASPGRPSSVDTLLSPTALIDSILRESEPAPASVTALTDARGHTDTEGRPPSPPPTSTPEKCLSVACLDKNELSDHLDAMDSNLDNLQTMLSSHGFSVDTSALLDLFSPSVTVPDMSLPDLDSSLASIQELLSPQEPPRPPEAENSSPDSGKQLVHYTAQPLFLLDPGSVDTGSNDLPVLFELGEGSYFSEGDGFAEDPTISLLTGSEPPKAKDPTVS
# ETV1, sequence (P50549 whole entry): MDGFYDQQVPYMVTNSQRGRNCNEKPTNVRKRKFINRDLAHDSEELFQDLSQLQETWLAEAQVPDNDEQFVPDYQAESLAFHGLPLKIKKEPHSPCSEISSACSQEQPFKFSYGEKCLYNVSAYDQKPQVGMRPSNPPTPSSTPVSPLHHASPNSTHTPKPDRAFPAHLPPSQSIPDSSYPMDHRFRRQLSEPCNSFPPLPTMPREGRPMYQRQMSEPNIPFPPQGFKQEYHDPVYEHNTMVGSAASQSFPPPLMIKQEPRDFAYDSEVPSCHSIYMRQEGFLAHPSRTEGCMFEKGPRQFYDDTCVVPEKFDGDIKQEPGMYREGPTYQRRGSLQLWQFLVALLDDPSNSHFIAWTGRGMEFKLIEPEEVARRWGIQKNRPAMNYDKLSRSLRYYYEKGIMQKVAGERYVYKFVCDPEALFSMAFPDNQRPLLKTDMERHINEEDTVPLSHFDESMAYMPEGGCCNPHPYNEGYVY
# ETV5, sequence (P41161 whole entry): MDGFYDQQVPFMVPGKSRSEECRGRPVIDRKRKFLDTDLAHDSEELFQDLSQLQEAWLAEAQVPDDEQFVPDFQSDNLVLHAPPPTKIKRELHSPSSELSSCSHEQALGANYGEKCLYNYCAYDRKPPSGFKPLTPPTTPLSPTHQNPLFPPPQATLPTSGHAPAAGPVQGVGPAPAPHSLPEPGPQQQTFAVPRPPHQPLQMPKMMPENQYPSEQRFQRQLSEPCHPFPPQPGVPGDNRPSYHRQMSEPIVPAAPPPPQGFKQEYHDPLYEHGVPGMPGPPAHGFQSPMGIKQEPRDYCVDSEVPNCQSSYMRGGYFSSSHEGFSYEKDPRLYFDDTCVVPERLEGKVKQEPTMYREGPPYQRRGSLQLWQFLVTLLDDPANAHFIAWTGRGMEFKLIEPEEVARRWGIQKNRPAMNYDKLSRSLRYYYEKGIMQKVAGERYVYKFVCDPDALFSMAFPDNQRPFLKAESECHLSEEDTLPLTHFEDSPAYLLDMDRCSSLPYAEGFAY
# SPIB, sequence (Q01892 whole entry): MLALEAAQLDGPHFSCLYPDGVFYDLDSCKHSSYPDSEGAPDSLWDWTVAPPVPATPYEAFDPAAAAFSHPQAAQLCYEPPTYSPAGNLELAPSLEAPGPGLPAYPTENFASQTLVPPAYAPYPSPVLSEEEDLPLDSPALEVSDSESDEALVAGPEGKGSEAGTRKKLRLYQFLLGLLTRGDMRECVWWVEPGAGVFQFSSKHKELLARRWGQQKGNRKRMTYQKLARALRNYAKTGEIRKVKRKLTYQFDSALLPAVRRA
# CRX, sequence (O43186 whole entry): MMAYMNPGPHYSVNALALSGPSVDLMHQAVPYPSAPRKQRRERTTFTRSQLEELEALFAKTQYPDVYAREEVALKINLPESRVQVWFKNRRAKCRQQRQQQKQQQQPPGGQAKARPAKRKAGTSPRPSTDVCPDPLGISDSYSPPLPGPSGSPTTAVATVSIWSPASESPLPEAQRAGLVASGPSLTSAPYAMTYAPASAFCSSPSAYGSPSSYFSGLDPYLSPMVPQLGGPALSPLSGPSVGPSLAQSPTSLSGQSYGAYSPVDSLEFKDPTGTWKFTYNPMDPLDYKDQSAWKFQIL
# ELF1, sequence (P32519 whole entry): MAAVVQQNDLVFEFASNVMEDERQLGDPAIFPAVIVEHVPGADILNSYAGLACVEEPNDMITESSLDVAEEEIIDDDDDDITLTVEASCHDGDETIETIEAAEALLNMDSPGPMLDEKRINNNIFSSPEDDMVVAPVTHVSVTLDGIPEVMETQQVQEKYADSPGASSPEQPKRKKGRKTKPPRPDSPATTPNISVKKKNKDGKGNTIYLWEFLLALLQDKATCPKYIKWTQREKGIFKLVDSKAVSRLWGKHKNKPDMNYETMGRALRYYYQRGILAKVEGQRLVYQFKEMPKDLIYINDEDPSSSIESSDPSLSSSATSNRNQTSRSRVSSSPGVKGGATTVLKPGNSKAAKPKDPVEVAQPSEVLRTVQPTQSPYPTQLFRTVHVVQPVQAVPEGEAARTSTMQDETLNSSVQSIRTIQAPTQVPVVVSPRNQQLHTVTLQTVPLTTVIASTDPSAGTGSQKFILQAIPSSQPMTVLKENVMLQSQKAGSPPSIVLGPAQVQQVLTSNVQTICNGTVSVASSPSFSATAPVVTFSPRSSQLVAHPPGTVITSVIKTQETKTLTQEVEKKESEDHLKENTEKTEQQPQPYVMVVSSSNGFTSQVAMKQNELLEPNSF
sequence,measurement,setting,value
CCCTCG,binding signal,[1],"1.23 fold enrichment (6-mer frequency, TF over GST control)"
same,binding signal,[2],"1.34 fold enrichment (6-mer frequency, TF over GST control)"
same,binding signal,[3],"1.38 fold enrichment (6-mer frequency, TF over GST control)"
same,binding signal,[4],"1.14 fold enrichment (6-mer frequency, TF over GST control)"
same,binding signal,[5],"1.34 fold enrichment (6-mer frequency, TF over GST control)"
same,binding signal,[6],"1.24 fold enrichment (6-mer frequency, TF over GST control)"
same,binding signal,[7],"1.23 fold enrichment (6-mer frequency, TF over GST control)"
same,binding signal,[8],"1.34 fold enrichment (6-mer frequency, TF over GST control)"
same,binding signal,[9],"1.15 fold enrichment (6-mer frequency, TF over GST control)"
same,binding signal,[10],"1.19 fold enrichment (6-mer frequency, TF over GST control)"
same,binding signal,[11],"1.19 fold enrichment (6-mer frequency, TF over GST control)"
same,binding signal,[12],"1.22 fold enrichment (6-mer frequency, TF over GST control)"
same,binding signal,[13],"1.25 fold enrichment (6-mer frequency, TF over GST control)"
same,binding signal,[14],"1.36 fold enrichment (6-mer frequency, TF over GST control)"
same,binding signal,[15],"1.36 fold enrichment (6-mer frequency, TF over GST control)"
same,binding signal,[16],"1.25 fold enrichment (6-mer frequency, TF over GST control)"
same,binding signal,[17],"1.17 fold enrichment (6-mer frequency, TF over GST control)"
same,binding signal,[18],"1.06 fold enrichment (6-mer frequency, TF over GST control)"
same,binding signal,[19],"1.25 fold enrichment (6-mer frequency, TF over GST control)"
